These results are taken from PubChem BioAssay (NCATS).

Inconclusive results are not listed. Where a call stands in place of a potency, no number is given. The source made the active and inactive calls. The call rests on the fitted dose curve.

The assay can be described thus: Cytotoxicity counterscreen for inhibitors of SARS-CoV-2 cell entry (AID 1645845). Further: nearly all actives have a fitted effect of over 50% in size. The settings on record: cell viability (SARS-CoV-2 entry assay cells); series mostly up to 57.1 µM. A digest of the protocol:
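48 h compound treatment (after 1 h preincubation), HEK293-ACE2 cells, 37 C/5% CO2; ATP luminescence endpoint; normalized to cell wells and media blanks.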
`Oc1ccc(CCNCCCCCCNCCc2ccccc2)cc1O`: the Potency result is “inactive”.

Take `CN1CCC(=C2c3ccccc3CCc3cccnc32)CC1`: the Potency result is “inactive”.

With `Cc1ccc2nc(N)[nH]c(=O)c2c1Sc1ccncc1`, the Potency entry is “inactive”.

With `C/C=C(/C(=C/C)c1ccc(O)cc1)c1ccc(O)cc1`, the Potency result was “inactive”.
